Laboratory results from PubChem BioAssay (NCATS).
Values joined by “and” are separate entries in the source; they are usually repeats but may differ in a detail not shown here. Equal values may be shown once. Inconclusive results are not listed. Where a call stands in place of a potency, no number is given. Active and inactive are the calls of the source. Unless noted, calls come from the whole dose curve; as a rule, active = well fitted curve in the direction sought with a large enough effect; inconclusive = small, poorly fitted or top-dose-only effect, or another doubt; inactive = no such curve, though single readings can be large; an effect the other way counts as inactive or inconclusive.

Tests used:
[1] = Cell Viability - Jurkat (AID 426;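 active = dose-dependent loss of cell ATP signal giving a full or clear fitted curve, ranked by lower potency value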;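 note: potency is the fitted concentration of half-maximal effect; cells exposed to compound for 40 hours at 37 °C before ATP read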); conditions: qHTS
In short: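 Seed 5000 Jurkat E6-1 cells/well; add compound; incubate 40 hr at 37 °C; add CellTiter-Glo; wait 20 min at room temperature; read luminescence. Fit concentration-response with Hill equation for AC50.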

[2] = Cell Viability - Hek293 (AID 427;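 active = compounds whose dose-response curve shows a full or clear partial loss of cell viability, called from curve shape rather than a numeric limit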;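 note: potency is the fitted concentration of half-maximal effect; cells exposed to compound for 40 hours at 37 °C before reading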); conditions: qHTS
In short: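 qHTS, human embryonic kidney (adenovirus-transformed) cells; 40 hr cpd, 37 °C; CellTiter-Glo ATP luminescence. Norm: DMSO = 0, 100 uM tamoxifen = 100% inhibition. Hill-fit AC50.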

[3] = Cell Viability - NIH 3T3 (AID 541); conditions: NIH 3T3 cell viability, qHTS; activity change, negative = cytotoxicity: at 92.2 µM (top of the series);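 note: cells exposed to compound for 40 hours; nearly all actives have a fitted effect of over 25% in size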
In short: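 AC50 values reflect concentration-dependent loss of intracellular ATP in NIH 3T3 cells after 40 hr treatment in complete culture medium, quantified by luciferase-based luminescence.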

[4] = Cellular Toxicity (caspase-3) NIH 3T3 (AID 666);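 note: caspase signal read after 16 h compound exposure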
In short: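 Concentration-response qHTS in NIH 3T3 mouse fibroblasts scores caspase-3/7 activation as rising luminescence after 16 hr compound exposure. Signals are scaled between DMSO-only and 100 uM tamoxifen.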

[5] = Cell Viability - LYMP2-001 (AID 921);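 note: cells exposed to compound for 24 h at 37 °C; nearly all actives have a fitted effect of over 70% in size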
In short: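 CellTiter-Glo luminescence (intracellular ATP) after 24 hr compound exposure at 37 C, 2500 lymphoblastoid cells/well in complete medium. AC50 fitted with standard Hill equation; tetraoctylammonium bromide positive control.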

[6] = Cell Viability - LYMP2-021 (AID 974);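 note: compound exposure lasts 24 hours at 37 °C; nearly all actives have a fitted effect of over 55% in size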
In short: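 Concentration-response cytotoxicity in a human lymphoblastoid line: 24 hr treatment at 37 C in complete culture medium, tetraoctylammonium bromide as positive control, luminescent ATP quantitation as viability measure.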

[7] = Cell Viability - LYMP2-010 (AID 981);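 note: cells exposed to compound for 24 hours at 37 °C; nearly all actives have a fitted effect of over 55% in size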
In short: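 Acute toxicity is scored as a concentration-dependent loss of cellular ATP in human lymphoblastoid cells after 24 hr compound exposure in complete medium. Tetraoctylammonium bromide is the positive control.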

[8] = Cell Viability - LYMP2-012 (AID 982);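 note: cellular ATP by luciferase luminescence where a drop means cytotoxicity; cells exposed to compound for one day before reading; nearly all actives have a fitted effect of over 55% in size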
[9] = Cell Viability - LYMP2-016 (AID 984);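 note: cells exposed to compound for 24 hours at 37 °C; nearly all actives have a fitted effect of over 55% in size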
In short: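 qHTS, 1536-well: 2500 LYMP2-016 cells/well, 5 hr 37 C, compound added, 24 hr 37 C, CellTiter-Glo 30 min RT, luminescence. Tetraoctylammonium bromide positive control. AC50 via Hill fit.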

[10] = Cell Viability - LYMP2-018 (AID 985); note: nearly all actives have a fitted effect of over 50% in size
In short: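 Acute cytotoxicity is scored as a concentration-dependent drop in intracellular ATP after 24 hr exposure of the lymphoblastoid line in complete culture medium, measured by luciferase luminescence. Potency is expressed as AC50 from Hill modelling.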

[11] = Cell Viability - LYMP2-020 (AID 986)
In short: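 Acute cytotoxicity in a human lymphoblastoid line is scored as a concentration-dependent fall in cellular ATP after 24 hr at 37 C in complete medium. The positive control is tetraoctylammonium bromide, and potency is given as Hill-fit AC50.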

[12] = Cell Viability - LYMP2-022 (AID 987); note: nearly all actives have a fitted effect of over 55% in size
In short: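 Acute toxicity in a human lymphoblastoid line is scored as decreased intracellular ATP after 24 hr compound treatment at 37 C. ATP is measured by CellTiter-Glo luminescence; curves are fitted with the Hill equation to give AC50.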

[13] = Cell Viability - LYMP2-024 (AID 988); note: nearly all actives have a fitted effect of over 60% in size
In short: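 Acute toxicity is measured as concentration-dependent loss of intracellular ATP in a human lymphoblastoid line treated 24 hours at 37 C. Luciferase luminescence quantifies ATP; AC50 values come from standard Hill-equation modelling.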

[14] = Cell Viability - LYMP2-026 (AID 989);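 note: cells exposed to compound for 24 h at 37 °C; nearly all actives have a fitted effect of over 50% in size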
In short: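 Concentration-dependent loss of intracellular ATP in human lymphoblastoid cells after 24 hr at 37 C, quantified by luciferase luminescence. AC50 derived from standard Hill equation.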

[15] = qHTS Assay for Identification of Small Molecule Inducers of Hypoxia Response (AID 2120; active = well fitted curve in the direction sought with a large enough effect in the signal ratio, with a control signal flat, not every such curve was filed as active; the % refers to the signal ratio)
In short: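 Induction of beta-lactamase reporter activity was measured in CellSensor HRE-bla ME-180 cells after 17 h compound treatment at 37 degrees C, using CCF4 substrate and the 460nm/530nm emission ratio to derive AC50 values.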

[16] = qHTS assay for small molecule agonists of retinoid X receptor alpha signaling (AID 588544; calls by dose curve); conditions: HEK293T RXRa-UAS-bla, beta-lactamase reporter, 18 h; 530 nm emission
[17] = molecular target: Retinoic acid receptor RXR-alpha (Homo sapiens) (UniProt P19793); test: as above
Sequence of Retinoic acid receptor RXR-alpha (Homo sapiens) (P19793 whole entry, looked up): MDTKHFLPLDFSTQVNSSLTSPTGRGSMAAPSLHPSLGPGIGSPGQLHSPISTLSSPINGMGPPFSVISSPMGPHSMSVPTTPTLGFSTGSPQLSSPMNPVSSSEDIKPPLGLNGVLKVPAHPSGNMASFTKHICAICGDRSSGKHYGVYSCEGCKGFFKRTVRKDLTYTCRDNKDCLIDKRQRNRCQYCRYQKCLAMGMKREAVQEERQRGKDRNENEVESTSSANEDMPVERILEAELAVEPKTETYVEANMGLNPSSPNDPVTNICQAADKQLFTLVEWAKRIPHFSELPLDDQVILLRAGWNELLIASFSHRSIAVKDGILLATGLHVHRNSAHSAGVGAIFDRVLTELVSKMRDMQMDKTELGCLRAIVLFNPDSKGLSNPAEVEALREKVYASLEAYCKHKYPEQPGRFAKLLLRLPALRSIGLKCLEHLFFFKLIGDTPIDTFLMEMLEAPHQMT

[18] = molecular target: Thyroid hormone receptor beta (Homo sapiens) (UniProt P10828); test: qHTS assay for small molecule antagonists of thyroid hormone receptor beta signaling (AID 588547; active = well fitted inhibition curve with a large enough effect in the signal ratio, with a control signal flat, not every such curve was filed as active; the % refers to the signal ratio;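 note: cells stimulated with 0.4 nM T3 agonist during compound exposure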); conditions: TR-UAS-bla HEK293, beta-lactamase ratio, antagonist mode, 18 h
Sequence of Thyroid hormone receptor beta (Homo sapiens) (P10828 whole entry, looked up): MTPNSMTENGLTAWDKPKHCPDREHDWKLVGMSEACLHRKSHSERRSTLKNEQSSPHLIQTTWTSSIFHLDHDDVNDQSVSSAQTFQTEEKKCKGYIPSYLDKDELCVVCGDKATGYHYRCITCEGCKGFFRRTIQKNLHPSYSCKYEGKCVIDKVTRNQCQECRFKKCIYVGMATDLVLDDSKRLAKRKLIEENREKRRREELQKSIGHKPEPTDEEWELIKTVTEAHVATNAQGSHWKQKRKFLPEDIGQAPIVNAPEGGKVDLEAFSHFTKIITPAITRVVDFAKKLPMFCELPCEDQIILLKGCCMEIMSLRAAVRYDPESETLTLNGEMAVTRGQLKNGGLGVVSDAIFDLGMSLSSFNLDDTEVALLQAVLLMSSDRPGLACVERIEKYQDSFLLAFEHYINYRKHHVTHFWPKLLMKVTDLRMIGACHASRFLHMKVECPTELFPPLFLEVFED
In short: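 TR-UAS-bla GripTite HEK293 cells in 2% charcoal/dextran FBS medium; compounds 0.59 nM to 92 uM with T3 at 0.4nM final, 18 h at 37 C. Beta-lactamase read by CCF4 fluorescence (460/530 nm); Hill fits gave IC50 and efficacy.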

[19] = qHTS assay for small molecule disruptors of the mitochondrial membrane potential - 5 hr assay (AID 651755; calls by dose curve; note: nearly all actives have a fitted effect of over 40% in size)
In short: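 HepG2 cells (2,000/well), attached overnight, exposed to compound 5 hr at 37C, then Mito-MPS dye 30 min. Fluorescence read for monomers (490/535 nm) and aggregates (540/590 nm).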

[20] = molecular target: Tumor necrosis factor (Homo sapiens) (UniProt P01375); test: qHTS assay to identify small molecules that stimulate Tumor Necrosis Factor-alpha (TNF-alpha) secretion (AID 651757; active = well fitted curve in the direction sought with a large enough effect in the signal ratio; the % refers to the signal ratio)
Sequence of Tumor necrosis factor (Homo sapiens) (P01375 whole entry, looked up): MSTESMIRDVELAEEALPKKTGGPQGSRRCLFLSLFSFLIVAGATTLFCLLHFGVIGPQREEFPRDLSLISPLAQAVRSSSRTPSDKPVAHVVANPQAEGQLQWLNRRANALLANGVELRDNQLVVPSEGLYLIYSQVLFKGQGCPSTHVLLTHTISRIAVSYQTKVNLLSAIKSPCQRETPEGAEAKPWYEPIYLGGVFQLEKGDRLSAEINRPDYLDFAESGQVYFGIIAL
In short: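 Secreted TNF-alpha from compound-treated THP-1 cells (17 hrs, 37 C) was quantified with a homogeneous time-resolved fluorescence antibody assay.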

Structure (SMILES) | Potency [1] | Potency [2] | activity change, negative = cytotoxicity [3] | outcome [4] | Potency [5] | Potency [6] | Potency [7] | Potency [8] | Potency [9] | Potency [10] | Potency [11] | Potency [12] | Potency [13] | Potency [14] | outcome [15] | max response [16] | Potency [17] | activity change % (negative = inhibition) [18] | Potency [19] | outcome [20]
CC(C)(C)OOC(C)(C)C | > 92 µM (inactive) | > 92 µM (inactive) | -23.7% (inactive) | inactive | inactive | inactive | inactive | inactive | inactive | inactive | inactive | inactive | inactive | inactive | inactive | -0.936% | inactive | -4.91% (inactive) | inactive | inactive
C=C(Cl)Cl | > 92 µM (inactive) | > 92 µM (inactive) | 0.633% (inactive) | inactive | inactive | inactive | inactive | inactive | inactive | inactive | inactive | inactive | inactive | inactive | inactive | -17.1% | inactive | -6% (inactive) | inactive | inactive
C=CCOC(C)=O | > 92 µM (inactive) | > 92 µM (inactive) | -5.94% (inactive) | inactive | inactive | inactive | inactive | inactive | inactive | inactive | inactive | inactive | inactive | inactive | inactive | -7.26% | inactive | 14.6% (inactive) | inactive | inactive
CC(O)CCl (centres undefined) | > 92 µM (inactive) | > 92 µM (inactive) | 4.45% (inactive) | inactive | inactive | inactive | inactive | inactive | inactive | inactive | inactive | inactive | inactive | inactive | inactive | -11.9% and -9.91% | inactive | -4.17% (inactive) | inactive | inactive
O=C(Cl)C(Cl)(Cl)Cl | > 92 µM (inactive) | > 92 µM (inactive) | 1.81% (inactive) | inactive | inactive | inactive | inactive | inactive | inactive | inactive | inactive | inactive | inactive | inactive | inactive | 2.41% | inactive | -5.79% (inactive) | inactive | inactive
CCOP(=S)(OCC)SCSC(C)(C)C | > 92 µM (inactive) | > 92 µM (inactive) | 1.25% (inactive) | inactive | inactive | inactive | inactive | inactive | inactive | inactive | inactive | inactive | inactive | inactive | inactive | 19.7% and -0.121% | inactive | -5% (inactive) and -15.6% (inactive) | inactive | inactive
C=CC(=O)OCC | > 92 µM (inactive) | > 92 µM (inactive) | -21.9% (inactive) | inactive | inactive | inactive | inactive | inactive | inactive | inactive | inactive | inactive | inactive | inactive | inactive | -5.05% | inactive | -5% (inactive) | inactive | inactive
C=CC(N)=O | > 92 µM (inactive) | > 92 µM (inactive) | 5.3% (inactive) and 3.72% (inactive) | inactive | inactive | inactive | inactive | inactive | inactive | inactive | inactive | inactive | inactive | inactive | inactive | -5.65% and -3.81% | inactive | – | inactive | inactive
OCC1CO1 (centres undefined) | > 92 µM (inactive) | > 92 µM (inactive) | -5.54% (inactive) | inactive | inactive | inactive | inactive | inactive | inactive | inactive | inactive | inactive | inactive | inactive | inactive | -4.32% | inactive | -4.57% (inactive) and 15.9% (inactive) | inactive | inactive
Cc1ccc2ccccc2c1 | > 92 µM (inactive) | > 92 µM (inactive) | -11.3% (inactive) | inactive | inactive | inactive | inactive | inactive | inactive | inactive | inactive | inactive | inactive | inactive | inactive | -14.7% | inactive | 0.181% (inactive) | inactive | inactive
